Rows were chosen to be rich in hits. Some 4.4% of all compounds tested hit in one or more screens of this group.
SUMO Mot1 rescue = inhibitors of SUMOylation pathway: yeast Mot1-301 growth rescue. growth rescue, % at 18.8 µM. AID 2716. S. cerevisiae Mot1-301 growth rescue, ATP luminescence, 38.5C; percent above DMSO median, 100 means doubled. hit rate 1% among 320,000;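 active = every valid replicate shows activation above 250% relative to neutral control wells; inactive = the rest, any valid replicate at or below 250%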;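 note: OY570 slx delta 5 strain wells were the positive control but not used for scaling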
PfHsp90 set2 = growth inhibition of yeast expressing Plasmodium Hsp90; S. cerevisiae expressing PfHsp90, BacTiter-Glo ATP, 48 h; yeast lacking PDR1 and PDR3 efflux regulators; inhibition, % at 9.4 µM; hit rate 0.32% among 310,000; AID 504621;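 active = every replicate shows inhibition above about 80%, whatever the replicate mean, limit read from the data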;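 note: 0% = DMSO neutral controls and 100% = 20 µM radicicol positive controls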
TIM10 inh = growth inhibitors of TIM10 yeast strain; S. cerevisiae TIM10 strain growth, BacTiter-Glo luminescence, 24 h; AID 463195; inhibition, % at 10 µM; hit rate 1.4% among 330,000;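 active = inhibition of 40% or more at the single tested concentration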;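 note: wild-type TIM10 isogenic control strain grown at permissive 25 °C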
tim10-1 inh = inhibits growth of tim10-1 mutant yeast; hit rate 2.2% among 330,000; inhibition, % at 20 µM; S. cerevisiae tim10-1 ts strain growth, BacTiter-Glo, 24 h;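 active = inhibition of at least 40%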;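 note: mutant grown at 25 °C; 0% = DMSO wells with yeast and 100% = wells holding no yeast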
tim23-1 inh = inhibits growth of tim23-1 mutant yeast | S. cerevisiae tim23-1 growth, BacTiter-Glo luminescence, 24 h | inhibition, % at 20 µM | hit rate 1.3% among 330,000;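 active = growth inhibition of the mutant yeast at or above 50%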;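 note: temperature-sensitive mutant grown at 25 °C; plate controls were DMSO-treated mutant yeast for no effect and medium wells lacking yeast for full effect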
tim10-1 confirm = tim10-1 yeast growth inhibition, confirmed; inhibition, % at 20 µM; AID 463213; shares compounds with tim10-1 inh; hit rate 56% among 7,400; S. cerevisiae tim10-1 ts strain growth, BacTiter-Glo, 24 h;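 active = inhibition of yeast growth at or above a set limit in either of two repeat tests at 20 µM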;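 note: tim10-1 mutant grown at permissive 25 °C to find synthetic lethal compounds; 0% = DMSO yeast wells and 100% = medium wells without yeast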
tim10 confirm = TIM10 yeast growth inhibition, confirmed; hit rate 63% among 4,600; shares compounds with TIM10 inh; inhibition, % at 10 µM; S. cerevisiae tim10 strain growth, BacTiter-Glo luminescence, 24 h;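 active = inhibition of yeast growth at or above a set limit in either of two replicates at 10 µM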;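 note: this counterscreen used the strain with wild-type TIM10; 0% = yeast with DMSO and 100% = medium wells lacking yeast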
tim23-1 confirm = tim23-1 yeast growth inhibition, confirmed; hit rate 83% among 4,400; shares compounds with tim23-1 inh; AID 463218; S. cerevisiae tim23-1 growth, BacTiter-Glo luminescence, 24 h; inhibition, % at 20 µM;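 active = inhibition above about 39% in either of two replicate wells at 20 µM, limit read from the data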;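 note: temperature-sensitive tim23-1 mutant grown at 25 °C; 0% = DMSO wells with yeast and 100% = medium wells without yeast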
* marks the source's active call; other numbers are inactive results; . = no result given.

SMILES	SUMO Mot1 rescue	PfHsp90 set2	TIM10 inh	tim10-1 inh	tim23-1 inh	tim10-1 confirm	tim10 confirm	tim23-1 confirm
COc1ccccc1N1CCN(C(=O)c2cccc(S(=O)(=O)N3c4ccccc4CC3C)c2)CC1 (stereo unspecified)	.	-5	.	.	.	.	.	.
Cc1ccc(Nc2nc(-c3ccccc3)c(CC(=O)O)s2)cc1	3	-21	19	38	47	.	.	.
COc1ccccc1CNC(=O)CN1C(=O)NC2(CCCCCCC2)C1=O	.	.	6	17	8	.	.	.
CSc1ccccc1NC(=O)CN1C(=O)C2CC=CCC2C1=O (stereo unspecified)	.	.	2	-2	-3	.	.	.
Cc1cccc(-n2c(-c3csc4ccccc34)n[nH]c2=S)c1	-8	-20	38	45*	51*	30	.	43*
CNC(=O)COC(=O)c1cc(NC(=O)c2ccco2)c(OC)c(OC)c1	-8	2	-4	13	3	.	.	.
Cc1cc(C(=O)OC(C)C(=O)N2CCc3ccccc32)ccc1[N+](=O)[O-] (stereo unspecified)	2	.	-33	-4	12	.	.	.
CC/C(=N\NC(=S)Nc1cccc(C)c1)c1ccccc1	70	-31	48*	60*	42	39*	53*	.
COc1ccccc1C/C(N)=N/OC(=O)COc1ccc2ccccc2c1	-1	15	55*	48*	52*	64*	43*	77*
COc1ccc(N(C(=O)Cn2nnc(-c3ccc(F)cc3)n2)C(C)C(=O)NC2CCCC2)cc1OC (stereo unspecified)	35	3	11	0	3	.	.	.
COc1ccc(/C=C/C(=O)c2ccc(OC)cc2OC)c(OC)c1	18	5	-3	3	18	.	.	.
O=C1c2ccc(Oc3cccc([N+](=O)[O-])c3)cc2C(=O)N1c1ccccn1	-5	-30	62*	46*	52*	54*	42*	65*
CC(=O)c1cccc(NC(=O)c2ccc([N+](=O)[O-])o2)c1	-9	-20	47*	65*	77*	52*	46*	72*
Nc1nc(Nc2cccc(F)c2)nc2ccccc12	-24	36	40	35	29	.	30	.
Cc1ccc(SC(C)c2nc(-c3ccncc3)no2)cc1 (stereo unspecified)	3	18	-25	-19	-18	.	.	.
COc1ccc(CNS(=O)(=O)CCNC(=O)c2ccc3c(c2)OCO3)cc1	-9	10	-2	-13	-4	.	.	.
N#CC(C#N)=c1ccc2c(c1)N1C3=C(CCCC3)CC3CCCCC31N=2 (stereo unspecified)	-16	.	33	44*	51*	24	.	23
CC(C)C[C@H]1CNC(=O)C(=O)N1CC1CCN(CCc2ccc(-c3ccccc3)cc2)CC1	.	7	.	.	.	.	.	.
CC(C)Cn1c2c(c(O)c(C(=O)Nc3ncccc3O)c1=O)CCCC2	-13	-14	50*	40*	55*	43*	57*	61*
CCCCNC(=O)c1cccc(S(=O)(=O)N2CC3(C)CC2CC(C)(C)C3)c1 (stereo unspecified)	-9	5	29	50*	59*	48*	.	54*
Oc1cccc2ccc(Nc3ccccn3)nc12	-23	.	13	67*	52*	64*	.	79*
O=C(Nc1cccc(Cl)c1)c1ccc2c(=O)n3c(nc2c1)CCCCC3	.	3	73*	45*	54*	30	-15	80*
O=C(NC(=S)Nc1ccccc1N1CCOCC1)c1cccs1	8	-74	57*	52*	59*	36*	38*	60*
CCOc1ccccc1NC(=O)c1nc(S(=O)(=O)Cc2ccccc2)ncc1Cl	.	-58	32	59*	78*	41*	.	74*
CC(C)N=c1scc(-c2ccco2)n1/N=C/c1ccc(O)c(O)c1	4	9	34	47*	54*	19	.	60*
SMILES	SUMO Mot1 rescue	PfHsp90 set2	TIM10 inh	tim10-1 inh	tim23-1 inh	tim10-1 confirm	tim10 confirm	tim23-1 confirm
COc1cc(O)c2c(=O)c3c(OC)c(O)ccc3oc2c1	12	-12	42*	67*	56*	57*	51*	66*
COc1ccc(/C(N)=N/OC(=O)c2cccs2)cc1	278	-13	63*	43*	71*	60*	68*	88*
NNc1nc(-c2ccccc2)cc(-c2ccccc2)n1	.	-55	49*	43*	55*	48*	11	56*
O=C(NC(=S)Nc1ccccc1N1CCOCC1)c1ccccc1F	25	-69	39	52*	57*	44*	.	55*
Cc1c(Br)c(O)c(Br)c2sc(=O)oc12	15	-29	34	18	20	.	.	.
COc1ccccc1NC(=O)C1CCN(S(=O)(=O)c2cccc3nonc23)CC1	-4	23	-21	-2	11	.	.	.
COC(=O)c1ccc(CNC(=O)[C@@H]2CCCN2S(=O)(=O)c2ccccc2F)cc1	1	-13	0	-1	13	.	.	.
CC1CCN(C(=O)CSCC(=O)Nc2nc(-c3cccs3)cs2)CC1	7	-44	31	43*	54*	27	.	49*
O=C(N/N=C/c1cc(Cl)cc([N+](=O)[O-])c1O)c1cc(-c2ccccn2)nc2ccccc12	-11	-13	19	45*	51*	9	.	23
CCCCCC(=O)N/N=C/c1ccc([N+](=O)[O-])o1	-1	-18	26	22	22	.	.	.
CC1Sc2ccc(S(=O)(=O)CCC(=O)Nc3ccc(C(C)C)cc3)cc2NC1=O (stereo unspecified)	7	8	7	11	12	.	.	.
Cc1ccccc1-c1cc(C(=O)Nc2sc(C)c(C)c2C(N)=O)c2ccccc2n1	-20	-13	31	42*	54*	31*	.	42*
O=S(=O)(Cc1ccccc1)N(O)c1ccccc1	7	6	14	-2	13	.	.	.
O=C(c1ccccc1)c1ccc(O)c(O)c1O	.	-2	.	.	.	.	.	.
CCC(C)(C)C1CCc2[nH]nc(C(=O)NC3CCCC3)c2C1 (stereo unspecified)	151	5	39	42*	59*	35*	.	57*
Cc1ccc(C(=O)NC2CCCc3c2cnn3-c2ccc(F)cc2F)cn1 (stereo unspecified)	0	-9	5	13	13	.	.	.

Screening results from PubChem BioAssay.
